Laboratory results: PubChem BioAssay (NCATS)
Values joined by “and” are separate entries in the source; they are usually repeats but may differ in a detail not shown here. Equal entries are not always repeated. Inconclusive results are not listed. Active and inactive are the calls of the source. Calls come from the whole dose curve.

Assay: Primary qHTS to identify inhibitors of SARS-CoV-2 cell entry (AID 1645846); note: nearly all actives have a fitted effect of over 45% in size
Details: SARS-CoV-2 pseudovirus cell entry assay, luminescence; activity change, negative = inhibition: at 57.1 µM (top of the series) unless noted
Text: Assay Provider: Wei Zheng, Ph.D.
National Center for Advancing Translational Sciences, National Institute of Health, Rockville, MD.
SARS-CoV-2 spike protein, within the viral envelope, mediates viral attachment and infection of host cells. The SARS-CoV-2 spike protein specifically binds to the host receptor ACE2 (Angiotensin-converting enzyme 2). This interaction promotes endocytosis of the viral particle, additional events lead to viral-host cell membrane fusion and release of the viral contents, allowing viral replication.
While SARS-CoV-2 requires BSL-3 facilities for live virus work, pseudotyped partices (PP) that incorporate SARS-CoV-2 spike proteins without replication elements could facilitate studies on viral entry mechanisms in a BSL-2 setting. This PP cell entry assay could also enable screening of small molecule compound libraries in BSL-2 setting to identify inhibitors of SARS-CoV-2 cell entry.
PROTOCOL TABLE (format as described by Inglese J, Shamu CE and Guy RK. 2007)
SEQUENCE No. (e.g., 1, 2, 3, etc.); […] (e.g., Cells, Incubation, Reagent, etc.); VALUE and DESCRIPTION.
1. Cells. Seed 1500 HEK293-ACE2 cells (Expi293F with stable expression of human ACE2) in 2 uL/well media (DMEM, 10% FBS, 1x L-glutamine, 1x Pen/Strep, 1 ug/ml puromycin) in white 1536-well assay plates (Greiner #782073).
2. Incubation. Incubate at 37C with 5% CO2 overnight (~16 h).
3. Compounds. Dispense 23 nL/well compounds in DMSO via pin transfer.
4. Incubation. Incubate for 1 hr at 37C 5% CO2.
5. Reagent. Dispense 2 uL/well of SARS-CoV-2-S pseudotyped particles. [a] PPs are produced with murine leukemia virus pseudotyping. [b] SARS-CoV-2-S is Wuhan-Hu-1 sequence (BEI #NR-52420) with C-terminal 19 amino acid truncation.
6. Centrifuge. […]
7. Incubation. Incubate at for 48 hr at 37C 5% CO2
8. Centrifuge. Remove supernatant with gentle centrifugation using a Blue Washer (BlueCat Bio).
9. Reagent. Dispense 4 uL/well of Bright-Glo Luciferase detection reagent (Promega #E2620).
10. Incubation. Incubate for 5 min at room temperature.
11. Detection. Read luminescence signal (Viewlux plate reader, PerkinElmer). Data was normalized with wells containing SARS-CoV-2-S PP as 100%, and wells containing bald PP (no fusion protein) as 0%.
Potency is the fitted concentration of half-maximal effect.

Compound | activity change, negative = inhibition | outcome | Potency
O=C(NOCCO)c1ccc2cncn2c1Nc1ccc(I)cc1F | -11.2% |  | 
CC(C)[C@H]1C(=O)N[C@@H](CCCN=C(N)N)C(=O)NCC(=O)N[C@@H](CC(=O)O)C(=O)N[C@H](Cc2ccccc2)C(=O)N1C | -11.5% [at 27.1 µM] |  | 
NCCS[As](SCCN)c1ccc(Nc2nc(N)nc(N)n2)cc1 | -25.6% |  | 
CN(C)Cc1ccc(S(=O)(=O)n2ccc(/C=C/C(=O)NO)c2)cc1 | 2% |  | 
CN(Cc1ccccc1)C(=O)[C@H](NC(=O)c1cc2cc(NC(=O)c3ccccc3-c3ccc(C(F)(F)F)cc3)ccc2n1C)c1ccccc1 | -7.12% |  | 
CC1(C)CN(C(=O)c2ccc(-c3cccc4nc(NC(=O)C5CC5)nn34)cc2)C1 | -61.8% |  | 
O=C1OC(COc2ccccc2[N+](=O)[O-])CC1Cc1ccccc1 (stereo not given) | -2.39% |  | 
O=C(/C=C/c1cccnc1)NCCCCC1CCN(C(=O)c2ccccc2)CC1 | -96.7% |  | 
CCCCCCCCCCCCCCCCCCCCCCCCCCCCO |  | inactive [at 0.702 µM] | 
O=C([O-])C[O-].[Pt+2] | -22.9% [at 27.1 µM] | inactive | 
CC1(C)C2CC[C@]3(C)C(C(=O)C=C4[C@@H]5C[C@@](C)(C(=O)O)CC[C@]5(C)CC[C@]43C)[C@@]2(C)CC[C@@H]1O (stereo not given in full) | -28.8% |  | 
COc1ncc(-c2ccc3c(Nc4cc(Oc5cc(F)cc(F)c5)cc(C(=O)O)c4)c(S(=O)(=O)NC4CC4)cnc3c2)c(OC)n1 | -25% |  | 
FCOC(C(F)(F)F)C(F)(F)F | -16% |  | 
Fc1ccc(-c2nc(-c3ccccc3F)[nH]c2-c2ccncc2)cc1 | -6.32% |  | 
CCCOc1cc(N)ccc1C(=O)OCCN(CC)CC | -10.9% |  | 
C[C@@H]1CCN(C(=O)N2CCCC2)C[C@@H]1N(C)c1ncnc2[nH]ccc12 |  | inactive | 
COc1cc(C(=O)O)ccc1NC(=O)[C@@H]1N[C@@H](CC(C)(C)C)[C@](C#N)(c2ccc(Cl)cc2F)[C@H]1c1cccc(Cl)c1F | 1.92% |  | 
COc1cc2c(Nc3ccc(Cl)c(Cl)c3F)ncnc2cc1OCC1C[C@@H]2CN(C)C[C@@H]2C1 (stereo not given in full) |  |  | 15.8 µM (active)
NC(=O)c1ccc[n+]([C@@H]2O[C@H](COP(=O)([O-])OP(=O)(O)OC[C@H]3O[C@@H](n4cnc5c(N)ncnc54)[C@H](O)[C@@H]3O)[C@@H](O)[C@H]2O)c1 | -19.8% |  | 
CC(Nc1ncnc2nc[nH]c12)c1cc2cccc(Cl)c2c(=O)n1-c1ccccc1 (stereo not given) | -36.2% |  | 

Compound | activity change, negative = inhibition | outcome | Potency
NS(=O)(=O)c1cc2c(cc1Cl)NC(Cc1ccccc1)NS2(=O)=O (stereo not given) | -16.2% |  | 
CCC(=O)OC1(C(=O)CCl)C(C)CC2C3CC(F)C4=CC(=O)C=CC4(C)C3(F)C(O)CC21C (stereo not given) | -5.75% |  | 
COc1ccc(C(=O)N2CCN(C(=O)/C=C/c3ccc(Br)cc3)CC2)cc1 | -2.12% |  | 
NC(=O)c1nc(F)c[nH]c1=O | -11.1% and -27.4% |  | 
CCc1cnn2c(NCc3ccc[n+]([O-])c3)cc(N3CCCC[C@H]3CCO)nc12 | -54% |  | 
O=C(NCc1ccc(S(=O)(=O)c2cccc(C(F)(F)F)c2)cc1)c1cnc2[nH]ncc2c1 | -97.3% |  | 
O=c1c(-c2ccc(O)cc2)coc2c([C@@H]3O[C@H](CO)[C@@H](O)[C@H](O)[C@H]3O)c(O)ccc12 | -22.1% |  | 
CO/N=C(\C(=O)N[C@@H]1C(=O)N2C(C(=O)O)=C(CSc3nnnn3C)CS[C@H]12)c1csc(N)n1 | -27.5% |  | 
C/C(=C\c1csc(C)n1)[C@@H]1C[C@@H]2O[C@]2(C)CCC[C@H](C)[C@H](O)[C@@H](C)C(=O)C(C)(C)[C@@H](O)CC(=O)N1 |  |  | 2.82 µM (active)
C=C1C[C@H]2C=Nc3cc(OCCCOc4cc5c(cc4OC)C(=O)N4CC(=C)C[C@H]4C=N5)c(OC)cc3C(=O)N2C1 | -62% |  | 
Cn1c(COP(=O)(NCCBr)NCCBr)cnc1[N+](=O)[O-] | -15% |  | 
O=C1O[C@H]2[C@H](OC(O)[C@@H]2O)[C@@H]1O (stereo not given in full) |  | inactive [at 114 µM] | 
CC[C@H]1[C@@H](O)[C@@H]2[C@H](CC[C@]3(C)[C@@H]([C@H](C)CCC(=O)O)CC[C@@H]23)[C@@]2(C)CC[C@@H](O)C[C@@H]12 | -6.18% |  | 
CN(CCOc1ccc(-c2ccc3c(c2)OCO3)cc1C(C)(C)C)CC(=O)O | -18.5% |  | 
COc1cc(C(=O)NC2CCN(C)CC2)c(F)cc1Nc1ncc2c(n1)N(C1CCCC1)CC(F)(F)C(=O)N2C | -99.3% |  | 
C[C@H]1[C@H](C)CC[C@]2(C(=O)O)CC[C@]3(C)C(=CC[C@@H]4[C@@]5(C)C[C@@H](O)[C@H](O)[C@@](C)(CO)[C@@H]5CC[C@]43C)[C@H]12 |  | inactive | 
O=C(NCC(=O)N1CC[C@H](NC2CCC(O)(c3ccc(-c4ncccn4)cn3)CC2)C1)c1cccc(C(F)(F)F)c1 (stereo not given in full) | -29.7% |  | 
CC(=O)OC1CC2CCC1(C)C2(C)C (stereo not given) | -37.9% |  | 
CC1(C)CCC2(CC1)N[C@@H](C(=O)N[C@@H]1CC[C@@H](C(N)=O)OC1)[C@H](c1ccnc(Cl)c1F)[C@]21C(=O)Nc2cc(Cl)ccc21 | -20.9% [at 37.9 µM] |  | 
